Biological target: Cyclin-dependent kinase 2 (Homo sapiens) (UniProt P24941);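 further: mean inhibition measured against the CDK2/cyclin E complex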
Conditions: at 1 µM

Row | SMILES | inhibition [%]
1 | CC1=C(C(=O)Nc2cc(Cl)c3[nH]ncc3c2)C(c2ccc(C(F)(F)F)cc2)CC(=O)N1 (stereo not drawn) | 7.57
2 | c1cc(-c2cnn3nc(N4CCOCC4)ccc23)nc(NC2CC2)n1 | 43.2
3 | CC(C)COC(=O)c1ccc2c(c1)/C(=C/Nc1ccc(S(N)(=O)=O)cc1)C(=O)N2 | 82.7
4 | Fc1ccc(-c2cc(-c3c[nH]nc3-c3ccccn3)ccn2)cc1 | 3.29
5 | COC(=O)c1sc(-n2cnc3cc(OC)c(OC)cc32)cc1OCc1ccccc1C(F)(F)F | 8.33
6 | Nc1ncc(-c2cccc(S(N)(=O)=O)c2)c2scc(-c3ccc(F)c(Cl)c3)c12 | 5.08
7 | Fc1ccc(-c2nn3ncccc3c2-c2ccnc(Nc3ccc4c(c3)OCCO4)n2)cc1 | 2.76
8 | COc1cc(Nc2nccc(Nc3ccc4c(C)n[nH]c4c3)n2)cc(OC)c1OC | 6.07
9 | O=C(O[C@H]1CN[C@H](C#Cc2cc3ncnc(Nc4ccc(Cc5ccccc5)cc4)c3s2)C1)N1CCOCC1 | 1.72
10 | Nc1nc(-c2ccc(F)cc2)c(-c2ccc3ncccc3n2)s1 | 10.7
11 | COc1ccc(-c2nn3ncccc3c2-c2ccnc(Nc3ccc4c(c3)OCCO4)n2)cc1 | -0.22
12 | CNC(=O)c1cncc(/C=C/c2ccccc2Cl)c1 | 0.52
13 | CCn1c(-c2nonc2N)nc2ccccc21 | 4.31
14 | N#Cc1c(NC(=O)CN2CCOCC2)sc2c1CCCC2 | 8.06
15 | NS(=O)(=O)c1ccc(N/N=C2\C(=O)Nc3ccc4ncccc4c32)cc1 | 84.3
16 | Nc1nc(-c2cccc(Cl)c2)c(-c2ccc3ncccc3n2)s1 | 4.47
17 | c1ccc(-c2nc3n(c2-c2ccc4c(c2)OCO4)CCC3)nc1 | 3.84

Row | SMILES | inhibition [%]
18 | Cc1ccc(O)cc1Nc1ccnc2cc(-c3ccccn3)ccc12 | 4.84
19 | NS(=O)(=O)c1ccc(Nc2ncc(-c3ccccc3)o2)cc1 | 86.8
20 | COc1cccc(-n2ncc3c(N/N=C/c4ccc(F)cc4)ncnc32)c1 | 15.5
21 | CCc1nn2ncccc2c1-c1ccnc(NC2CC2)n1 | 9.7
22 | COc1ccc(CNC(=O)c2ccc(-c3cc(-c4nnc(C)o4)ccc3C)cc2)cc1 | 3.08
23 | CCCN(CCS(C)(=O)=O)Cc1ccc(-c2ccc3ncnc(Nc4ccc(OCc5cccc(F)c5)c(Cl)c4)c3c2)o1 | 7
24 | Cc1ccc2c(-c3ccnc(Nc4ccccc4)n3)c(-c3ccc(F)cc3)nn2n1 | 5.57
25 | COc1cc(/C=N/Nc2ncnc3[nH]ncc23)ccc1O | 13.9
26 | FC(F)(F)c1cccc(-c2nn3ncccc3c2-c2ccnc(Nc3ccc4c(c3)OCCO4)n2)c1 | 4.5
27 | O=S(=O)(CCNCc1ccc(-c2ccc3ncnc(Nc4ccc(OCc5cccc(F)c5)c(Cl)c4)c3c2)o1)c1ccccc1 | 5.45
28 | CCn1c(-c2nonc2N)nc2c(C#CC(C)(C)O)ncc(OC3CCNCC3)c21 | 3.09
29 | COc1ccc2c(-c3ccnc(Nc4cccc(OC(F)(F)F)c4)n3)cnn2n1 | 57
30 | CC(C)(CO)CNC(=O)c1ccc2c(c1)/C(=N/Nc1ccc(S(N)(=O)=O)cc1)C(=O)N2 | 81.2
31 | NC(=O)c1sc(-n2cnc3ccc(C(F)(F)F)cc32)cc1OCc1ccccc1Br | 3.25
32 | COC(=O)Nc1nc2ccc(Oc3ccc(NC(=O)Nc4cccc(Cl)c4)cc3)cc2[nH]1 | 0.48
33 | CS(=O)(=O)CCNCc1ccc(-c2ccc3ncnc(Nc4ccc(OCc5ccccc5)c(C(F)(F)F)c4)c3c2)o1 | 4.6
34 | COc1ccc2[nH]c3c4[nH]c5ccc(OC)cc5c4c4c(c3c2c1)C(=O)NC4=O | 4.91

Biological target: CDK3/Cyclin E (Homo sapiens) (UniProt P24864+Q00526);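 further: reported percentages are mean inhibition values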
Conditions: at 0.1 µM

Chain of CDK3/Cyclin E (Homo sapiens) (P24864 whole entry, looked up): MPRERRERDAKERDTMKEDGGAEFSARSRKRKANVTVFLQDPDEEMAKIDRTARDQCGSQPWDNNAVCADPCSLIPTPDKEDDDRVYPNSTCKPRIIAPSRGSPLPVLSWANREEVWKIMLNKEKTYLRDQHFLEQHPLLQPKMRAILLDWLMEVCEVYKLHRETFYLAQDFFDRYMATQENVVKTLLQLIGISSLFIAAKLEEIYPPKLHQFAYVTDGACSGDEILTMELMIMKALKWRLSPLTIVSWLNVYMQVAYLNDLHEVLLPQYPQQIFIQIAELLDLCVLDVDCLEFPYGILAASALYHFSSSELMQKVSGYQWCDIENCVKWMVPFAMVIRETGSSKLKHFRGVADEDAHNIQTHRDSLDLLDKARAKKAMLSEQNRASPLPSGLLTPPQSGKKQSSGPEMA
Chain of CDK3/Cyclin E (Homo sapiens) (Q00526 whole entry, looked up): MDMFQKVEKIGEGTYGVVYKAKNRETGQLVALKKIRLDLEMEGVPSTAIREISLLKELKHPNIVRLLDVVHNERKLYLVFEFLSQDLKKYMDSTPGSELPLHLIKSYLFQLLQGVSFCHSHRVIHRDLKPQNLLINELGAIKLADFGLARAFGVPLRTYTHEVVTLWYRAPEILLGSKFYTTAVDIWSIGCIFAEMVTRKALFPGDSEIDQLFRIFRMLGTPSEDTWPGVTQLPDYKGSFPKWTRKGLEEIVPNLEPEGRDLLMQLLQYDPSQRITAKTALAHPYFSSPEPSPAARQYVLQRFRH

Row | SMILES | inhibition [%]
35 | CC1=C(C(=O)Nc2cc(Cl)c3[nH]ncc3c2)C(c2ccc(C(F)(F)F)cc2)CC(=O)N1 (stereo not drawn) | 2.08
36 | c1cc(-c2cnn3nc(N4CCOCC4)ccc23)nc(NC2CC2)n1 | 2.41
37 | CC(C)COC(=O)c1ccc2c(c1)/C(=C/Nc1ccc(S(N)(=O)=O)cc1)C(=O)N2 | 43.8
38 | Fc1ccc(-c2cc(-c3c[nH]nc3-c3ccccn3)ccn2)cc1 | 2.03
39 | COC(=O)c1sc(-n2cnc3cc(OC)c(OC)cc32)cc1OCc1ccccc1C(F)(F)F | 3.47
40 | Nc1ncc(-c2cccc(S(N)(=O)=O)c2)c2scc(-c3ccc(F)c(Cl)c3)c12 | -2.34
41 | Fc1ccc(-c2nn3ncccc3c2-c2ccnc(Nc3ccc4c(c3)OCCO4)n2)cc1 | 3.59
42 | COc1cc(Nc2nccc(Nc3ccc4c(C)n[nH]c4c3)n2)cc(OC)c1OC | 1.75
43 | O=C(O[C@H]1CN[C@H](C#Cc2cc3ncnc(Nc4ccc(Cc5ccccc5)cc4)c3s2)C1)N1CCOCC1 | -2.04
44 | Nc1nc(-c2ccc(F)cc2)c(-c2ccc3ncccc3n2)s1 | 3.73
45 | COc1ccc(-c2nn3ncccc3c2-c2ccnc(Nc3ccc4c(c3)OCCO4)n2)cc1 | -2.12
46 | CNC(=O)c1cncc(/C=C/c2ccccc2Cl)c1 | 0.31
47 | CCn1c(-c2nonc2N)nc2ccccc21 | 1.63
48 | N#Cc1c(NC(=O)CN2CCOCC2)sc2c1CCCC2 | 5.84
49 | NS(=O)(=O)c1ccc(N/N=C2\C(=O)Nc3ccc4ncccc4c32)cc1 | 79.7
50 | Nc1nc(-c2cccc(Cl)c2)c(-c2ccc3ncccc3n2)s1 | 2.24
51 | c1ccc(-c2nc3n(c2-c2ccc4c(c2)OCO4)CCC3)nc1 | 2.37

Row | SMILES | inhibition [%]
52 | Cc1ccc(O)cc1Nc1ccnc2cc(-c3ccccn3)ccc12 | 1.95
53 | NS(=O)(=O)c1ccc(Nc2ncc(-c3ccccc3)o2)cc1 | 44.6
54 | COc1cccc(-n2ncc3c(N/N=C/c4ccc(F)cc4)ncnc32)c1 | 3.62
55 | CCc1nn2ncccc2c1-c1ccnc(NC2CC2)n1 | -0.69
56 | COc1ccc(CNC(=O)c2ccc(-c3cc(-c4nnc(C)o4)ccc3C)cc2)cc1 | 3.23
57 | CCCN(CCS(C)(=O)=O)Cc1ccc(-c2ccc3ncnc(Nc4ccc(OCc5cccc(F)c5)c(Cl)c4)c3c2)o1 | 0.67
58 | Cc1ccc2c(-c3ccnc(Nc4ccccc4)n3)c(-c3ccc(F)cc3)nn2n1 | 2.45
59 | COc1cc(/C=N/Nc2ncnc3[nH]ncc23)ccc1O | 1.56
60 | FC(F)(F)c1cccc(-c2nn3ncccc3c2-c2ccnc(Nc3ccc4c(c3)OCCO4)n2)c1 | 1.7
61 | O=S(=O)(CCNCc1ccc(-c2ccc3ncnc(Nc4ccc(OCc5cccc(F)c5)c(Cl)c4)c3c2)o1)c1ccccc1 | 0.01
62 | CCn1c(-c2nonc2N)nc2c(C#CC(C)(C)O)ncc(OC3CCNCC3)c21 | -1.98
63 | COc1ccc2c(-c3ccnc(Nc4cccc(OC(F)(F)F)c4)n3)cnn2n1 | 3.19
64 | CC(C)(CO)CNC(=O)c1ccc2c(c1)/C(=N/Nc1ccc(S(N)(=O)=O)cc1)C(=O)N2 | 48.5
65 | NC(=O)c1sc(-n2cnc3ccc(C(F)(F)F)cc32)cc1OCc1ccccc1Br | 1.2
66 | COC(=O)Nc1nc2ccc(Oc3ccc(NC(=O)Nc4cccc(Cl)c4)cc3)cc2[nH]1 | 1.02
67 | CS(=O)(=O)CCNCc1ccc(-c2ccc3ncnc(Nc4ccc(OCc5ccccc5)c(C(F)(F)F)c4)c3c2)o1 | 0.51
68 | COc1ccc2[nH]c3c4[nH]c5ccc(OC)cc5c4c4c(c3c2c1)C(=O)NC4=O | 2.31

Source: ChEMBL document CHEMBL1961873, “Compounds: GSK PKIS; Assays: Nanosyn kinase panel” (2012)
